# GRK2 inh: compounds blocking aptamer binding on GRK2 – biochemical, human GRK2, bead flow cytometry, HTS, primary screen; AID 488847, 2010; Beta-adrenergic receptor kinase 1 (Homo sapiens), P25098; hit rate 0.59% among 330,000; FAM-aptamer displacement from GRK2; inhibition of aptamer binding, % at 10 µM;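 active = inhibition of aptamer binding above 40%, roughly 3 SD of noise, on plates passing a quality check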;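 also: median bead fluorescence of bound FAM aptamer so fluorescent compounds give negative values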
# NTR1 ag: agonists of human NTR1, primary screen, imaging, U2OS cells, beta-arrestin-GFP, high content; Neurotensin receptor type 1 (Homo sapiens), P30989; NTR1-U2OS beta-arrestin-GFP spot imaging, agonist mode; activation, % at 20 µM; hit rate 0.17% among 330,000; AID 493036, 2011;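 active = activation at or above 40% of the spot to cytoplasm intensity ratio, with at least 20 cells analyzed; inconclusive = wells under 20 cells, flagged as cytotoxic or low count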;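 also: 0% = DMSO without peptide and 100% = 100 nM NTR1 peptide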
# B2AR ag: beta2AR agonists driving receptor internalization, primary screen, cell-based, FAP fluorogen, flow cytometry; Beta-2 adrenergic receptor (Homo sapiens), P07550; Am2.2-beta2AR cells; response, % (test concentration not listed); hit rate 0.43% among 340,000;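 active = response above a set limit, near 3 SD of response in nonfluorescent compounds, cut at about 42% in these data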
# Target sequence (P07550 whole entry, looked up): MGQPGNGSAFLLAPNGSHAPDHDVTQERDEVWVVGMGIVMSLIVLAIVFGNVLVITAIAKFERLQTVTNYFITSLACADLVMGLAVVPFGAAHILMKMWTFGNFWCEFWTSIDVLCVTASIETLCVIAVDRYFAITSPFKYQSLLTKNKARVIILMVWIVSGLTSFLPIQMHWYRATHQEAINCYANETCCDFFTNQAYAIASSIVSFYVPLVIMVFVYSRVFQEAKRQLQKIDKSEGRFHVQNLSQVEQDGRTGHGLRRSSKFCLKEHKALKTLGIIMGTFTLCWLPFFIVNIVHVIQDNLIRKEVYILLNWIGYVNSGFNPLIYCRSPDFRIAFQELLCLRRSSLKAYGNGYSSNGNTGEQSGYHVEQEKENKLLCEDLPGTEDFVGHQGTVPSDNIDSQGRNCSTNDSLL
# Bfl-1 A1 inh: caspase 3/7 activation in MEF A1-2A-BIM cells, primary screen, A1 inhibitor project, cell-based, luminescence, HTS. Caspase-Glo 3/7 luminescence, 3 h; percent of clofoctol response, vehicle zero. caspase activation, % (no concentration beside the values). hit rate 0.066% among 330,000;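 active = over half of replicate activation scores above 10%, or exactly half above 10 with the replicate mean above 10; inconclusive = replicate mean below 10 yet half the replicates above 10; inactive = over half of replicates below 10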
# VLA-4 inh: inhibition in human VLA-4 binding assay, primary screen, VLA-4 allosteric modulator project, MLPCN library, flow cytometry, VLA-4 expressing cells; ligand binding flow cytometry; inhibition, % (about 7 µM as worked out from the volumes in the protocol); hit rate 0.2% among 330,000; AID 2557, 2010; in the data active = inhibition above about 50%
# NTR1 ag conf: NTR1 agonists, single-dose retest, confirmation, imaging, U2OS cells, beta-arrestin-GFP, single concentration; activation, % at 20 µM; hit rate 38% among 480; NTR1-U2OS beta-arrestin-GFP translocation imaging; shares compounds with NTR1 ag;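 active = mean activation at 20 µM of at least 40%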;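 also: 0% = DMSO without peptide and 100% = 100 nM NTR1 peptide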
# * marks the source's active call; other numbers are inactive results; ? = inconclusive; · = not tested or not shown. The list is not random: actives were taken first. Their share in the collection is about 1.3%.
SMILES,GRK2 inh,NTR1 ag,B2AR ag,Bfl-1 A1 inh,VLA-4 inh,NTR1 ag conf
CC(Oc1ccc(Br)cc1)C(=O)Nc1cc(Cl)ccc1N1CCN(C)CC1 (stereo unspecified),0,6,2,0,7,·
COc1cc(C(CCN2CCOCC2)c2c(OC)cc(OC)c3c(-c4ccccc4)cc(=O)oc23)cc(OC)c1OC (stereo unspecified),0,4,-1,·,·,·
COc1ccccc1CNC(=O)COc1ccc(S(=O)(=O)N2CCOCC2)cc1C,1,-1,-6,0,13,·
COc1ccc(S(=O)(=O)N2CCN(C(=O)c3ccc([N+](=O)[O-])o3)CC2)cc1,8,2,0,1,34,·
CO/N=C/NC(=O)NOCc1ncc(C(F)(F)F)cc1Cl,1,0,3,0,2,·
O=C(Nc1ccc(-c2noc(CCc3ccccc3)n2)cc1)c1cccnc1,18,67*,24,0,-4,15
CCCC(C)C(=O)Nc1ncc(S(=O)(=O)c2ccc([N+](=O)[O-])cc2)s1 (stereo unspecified),0,15,16,-1,-1,·
CCCCCc1c2c(cc(O)c1C(=O)O)OC(=O)c1cc(C(=O)CCCC)c(OC)cc1O2,0,48*,7,·,0,12
COc1ccc(-n2ncc3c(N4CCN(Cc5ccccc5)CC4)ncnc32)cc1,3,67*,10,-1,1,56*
CCOc1cc(C2NC(=O)CCC2[N+](=O)[O-])cc(Br)c1OC (stereo unspecified),0,-1,-4,0,9,·
FC(F)(F)c1ccc(N2CCOCC2)c(Nc2nc3ccccc3n3cnnc23)c1,1,45*,2,0,-14,37
COC(=O)c1cc(Br)c(=O)n(CCN2CCOCC2)c1,0,-1,-5,0,6,·
CC1CN(S(=O)(=O)c2cc(C(=O)NC(C)c3cccnc3)ccc2Cl)CC(C)O1 (stereo unspecified),0,2,-9,1,-11,·
CC1=C(C(=O)OC2CCCCCCC2)C(c2cc3c(cc2Br)OCO3)CC(=O)N1 (stereo unspecified),6,44*,4,1,18,42*
CCOC(=O)C1=C(CS(=O)(=O)c2ccc(C)cc2)NC(=O)NC1c1cc(OC)c(OC)c(OC)c1 (stereo unspecified),0,48*,-3,1,-1,0
Cc1ccc(OC(F)F)c(NC(=O)Nc2cccc(C(F)(F)F)c2)c1,0,43*,7,0,-6,14
CCC(COC)Oc1cc(NCc2ccccc2)c2ncn(C(C)C)c2c1 (stereo unspecified),3,44*,4,0,-9,9
CCCC(=O)Nn1cnc2c(c1=O)C1(CCCC1)Cc1ccccc1-2,1,-2,-6,0,26,·
FC(F)(F)c1cccc(N2CCN(c3ccc4nnc(-c5ccccc5)n4n3)CC2)c1,0,58*,9,-1,-21,10
CN1CCN(CC(O)(c2ccc(Cl)cc2)c2ccc(Cl)cc2)CC1,0,5,12,-1,9,·
CC(C)C[C@@H](CO)N(Cc1ccccc1)S(=O)(=O)N(Cc1ccccc1)[C@@H](CO)CC(C)C,0,47*,13,-1,-7,21
COc1ccc(Cl)cc1/C=C1/C(=O)ON=C1C,3,1,-6,1,1,·
Oc1ccc(C2=NN(c3ccccc3)C(c3ccc(F)cc3)C2)cc1 (stereo unspecified),0,61*,-1,0,-26,11
CCOC(=O)c1sc(Nc2nc3c(OC)cccc3s2)nc1C,4,55*,11,-2,-7,26
CCOC(=O)c1c(CSc2ccc(C)cc2)oc2ccc(O)cc12,0,45*,-5,1,1,6
SMILES,GRK2 inh,NTR1 ag,B2AR ag,Bfl-1 A1 inh,VLA-4 inh,NTR1 ag conf
CCOC(=O)c1ccc(NC(=O)c2ccc(C)c(S(=O)(=O)N3CCOCC3)c2)cc1,0,52*,12,-1,-10,70*
O=C1NC(=O)C(=Cc2ccccc2)N1,·,·,1,·,·,·
CCn1c(SCC(=O)NC2=NCCS2)nnc1C(C)NC(=O)c1ccc(Cl)cc1 (stereo unspecified),0,42*,0,0,3,-1
CSc1ncccc1C(=O)Nc1ccc2c(c1)OCCO2,0,0,-3,-3,8,·
O=C1C(Cl)=C(O)C2(Cl)C(Cl)=C(Cl)C12Cl (stereo unspecified),·,·,8,·,·,·
Cc1cc(-c2nnc(SCC(=O)Nc3ccccc3F)n2N)n[nH]1,0,2,1,1,-2,·
O=C(/C=C\c1ccccc1)NCC(=O)N/N=C/c1ccc(O)cc1O,0,66*,5,0,26,55*
CCCCCN(C(=O)CCC(=O)OCC(=O)Nc1cccc(CC)c1)c1c(N)n(CCCC)c(=O)[nH]c1=O,0,2,0,1,8,·
Cc1cc(C)n(-c2nc(Nc3ccccc3C(F)(F)F)nc(-n3nc(C)cc3C)n2)n1,1,57*,27,1,9,43*
COc1ccc2[nH]c3c(N4CCC(O)(c5cccc(C(F)(F)F)c5)CC4)ncnc3c2c1,0,49*,14,1,3,8
COc1ccc(OC)c2sc(N(CCN(C)C)C(=O)c3ccc4ccccc4c3)nc12,0,0,15,0,6,·
CC1(c2ccccc2)CC(C)(C)n2c(O)c(C3=NC(=S)NC3=O)c3cccc1c32 (stereo unspecified),4,42*,10,0,5,27
COc1cc(OC)c2cc(C(=O)N/N=C/c3cccc(OC)c3O)[nH]c2c1,0,60*,11,0,-6,73*
COc1ccc(S(=O)(=O)NCCc2c[nH]c3ccc(C)cc23)cc1,0,2,4,0,-6,·
CC1(NC(=O)CCNC(=O)c2ccc(C(C)(C)C)cc2)CCS(=O)(=O)C1 (stereo unspecified),0,-1,-10,-1,37,·
O=C(CC1SC(N2CCCCC2)=NC1=O)Nc1ccc(C(=O)NCc2ccccc2)cc1 (stereo unspecified),0,2,1,0,5,·
O=C(CC(c1ccccc1)c1cc(Br)ccc1O)NCCN1CCOCC1 (stereo unspecified),1,43*,-1,0,8,1
Oc1c(CNc2ccccc2)cc(COCc2ccccc2)c2cccnc12,1,0,4,·,45,·
